# Several values for one entry are separate records, joined by “and”; a condition that tells them apart may be missing. Identical values can stand only once. This is part of a sample that, as a whole, favours compounds with a hit. Of some 83,000 tested, about 20% had one in any assay.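 Step 1: grow cells in 96-well plates. Step 2: add test compound at a single concentration. Step 3: incubate 48 h. Step 4: record percent growth.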 Activity calls are given as the source filed them. The calls were made as follows: active = growth percent below 10; inactive = the rest.
# Test system: MDA-MB-468 breast
# Assay: NCI-60 one-dose screen, 48 h (100 = growth as untreated, 0 = no growth, -100 = all killed)
# Details: 10 µM unless noted
row,SMILES,growth
1,Cc1ccc(C(=O)CSc2nnc(-c3ccc(-c4ccc(Cl)cc4)nc3C)o2)cc1,94.9% (inactive)
2,CCn1c(SCC(=O)Nc2cccc(C(=O)/C=C/c3cc(OC)c(OC)c(OC)c3)c2)nc2ccccc2c1=O,31.8% (inactive)
3,CC1CCc2c(sc3nc(SCC(=O)N/N=C/c4cccc(O)c4O)n(-c4ccccc4)c(=O)c23)C1 (configuration not stated),77.7% (inactive)
4,Fc1cccc(-c2ccc3c(c2)C2(CCNCC2)CN3)c1,116% (inactive)
5,CC(C)(C)c1cc(C=Nc2cccc(C(F)(F)F)c2)c(O)c(C(C)(C)C)c1,95.8% (inactive)
6,C=CCOC(=O)C1=C(C)NC2=C(C(=O)CCC2)C1c1ccc(F)cc1 (configuration not stated),92.3% (inactive)
7,Clc1nc(Cl)c2ncn(CC3(Cn4cnc5c(Cl)nc(Cl)nc54)COC3)c2n1,-60.7% (active)
8,NS(=O)(=O)c1ccc(Nc2nc(N/N=C/c3ccc(C(F)(F)F)cc3)nc(Nc3ccccc3)n2)cc1,34.3% (inactive)
9,CNC(=O)c1cc(Oc2ccc3nc(NC(=O)c4cc(C(F)(F)F)cc(C(F)(F)F)c4)sc3c2)ccn1,23% (inactive)
10,CCN(CC)c1ccc(/C=C\C(=O)c2ccc(NC(C)=O)cc2)cc1,10.7% (inactive)
11,CCCCCCCCCCCCCC1=NC(C)(C)CN1C(C)C,-61.4% (active)
12,COc1cc(NC(=O)Nc2cnc(Nc3ccc(N4CCOCC4)cc3)nc2Oc2ccc(C(F)(F)F)cc2)cc(OC)c1,110% (inactive)
13,O=C(C(=O)N1CCOCC1)c1ccc(OC2OC(CO)C(O)C(O)C2O)cc1 (configuration not stated),105% (inactive)
14,NS(=O)(=O)c1ccc(N=Nc2ccc(-c3nn4cc(-c5ccccc5)nc4s3)cc2)cc1,100% (inactive)
15,CCCCCOC(=O)c1ccccc1O,107% (inactive)
16,C/C(=N\N1CC(=O)NC1=O)c1ccc([N+](=O)[O-])o1,95.7% (inactive)
17,FC(F)(F)c1cn(CC2CNC2)c2ncnc(Cl)c12,111% (inactive)
18,Cc1ccc(O)c(C(=O)c2ccccc2)c1,103% (inactive)
19,CCn1cc(-c2ccnc3[nH]c(-c4cccc(CN(C)C)c4)cc23)c(-c2ccc(NC(=O)N(C)C)cc2)n1,56.5% (inactive)

row,SMILES,growth
1,Cn1c2c(Cl)c(Cl)ccc2c2c(C#N)c[nH]c(=O)c21,111% (inactive)
2,O=C1[C@H]2Cc3c([nH]c4ccccc34)[C@@H](c3ccc(Br)cc3)N2C(=O)CN1C1CCN(CC2CCCCC2)CC1,-84.6% (active)
3,Cc1cscc(C)c1=S,72.3% (inactive)
4,CC[C@H](CC[C@@H](C)[C@H]1CC[C@H]2[C@@H]3/C(=C/c4cccnc4)C(=O)C4=CC(=O)CC[C@]4(C)[C@H]3CC[C@]12C)C(C)C,97% (inactive)
5,C=C1C(=O)O[C@H]2[C@H]1CC/C(COC(=O)NCc1cc[nH]c1)=C\CC[C@@]1(C)O[C@@H]21,16.8% (inactive)
6,COc1ccc(-c2nn(-c3cccc(Cl)c3)cc2-c2cc(-c3ccccc3)[nH]c(=O)c2C#N)cc1,16.4% (inactive)
7,CC1=CN2C(=NC3=C(CCCC/C3=C\c3ccccc3)C2c2ccccc2)S1 (configuration not stated),116% (inactive)
8,Cn1c(-c2ccccc2)c(/C=C/C2=[N+](C)c3ccccc3C2(C)C)c2ccccc21,-16.5% (active)
9,CCN(CC)CCCC(C)N(Cc1ccccc1)CC(O)c1ccc(Cl)cc1 (configuration not stated),91.2% (inactive) and 104% (inactive)
10,CC(C)COC(=O)COC(=O)OCCOCCOC(=O)OCC(=O)OCC(C)C,105% (inactive)
11,O=C(CSc1nc2ccccc2c(=O)n1-c1ccc(S(=O)(=O)Nc2ccc(Cl)nn2)cc1)Nc1ccc(S(=O)(=O)Nc2ccc(Cl)nn2)cc1,94.9% (inactive)
12,Cc1ccc(Nc2nc(N)nc(CSCC(=O)NN)n2)cc1,95.7% (inactive)
13,Cc1[nH]n(C(N)=S)c(=O)c1N=Nc1ccc(S(=O)(=O)Nc2ccncn2)cc1,86.4% (inactive)
14,NC(=S)N=Nc1c(O)c2ccccc2c2ccccc12,88.3% (inactive)
15,O=[N+]([O-])c1cccc(-c2nc3cc4nc5ccccc5[nH]c4cc3n2)c1,95.5% (inactive)
16,C=C(C)[C@@H]1CC[C@]2(CN)CC[C@]3(C)[C@H](CC[C@@H]4[C@@](C)(CCCN)[C@H](C(=C)C)CC[C@]43C)[C@@H]12,84.7% (inactive)
17,COc1ccc(S(=O)(=O)N(C)c2oc(-c3ccc(Cl)cc3)nc2C#N)cc1,32.1% (inactive)
18,CC(C)c1nc(N(C)S(C)(=O)=O)nc(-c2ccc(F)cc2)c1/C=C/C(=O)C[C@@H](O)CC(=O)O,113% (inactive)
